The supplement of paper PMC6555819

What was measured:
Assay in all cases: PBM binding z-score (relative to random genomic background probes); higher = stronger binding; sequences stand for … in GC…GCGATTGACAGCGTAGAATGAAGG
[1] = tested on: RARb homodimer (NR concentration 270 nM)
In short: (§1)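 Each nuclear receptor dimer, without ligand, was incubated for 1 h on custom Agilent 4×180K protein-binding microarrays. Binding was detected with antibodies against each partner (one per run), and scanned fluorescence was regression-normalized. The binding z-scores are referenced to random human genomic background probes.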

[2] = tested on: RARg:RXRa (NR concentration 270 nM, RXRa partner concentration 90 nM)
In short: as §1

[3] = tested on: RARg homodimer (NR concentration 270 nM)
In short: as §1

[4] = tested on: RXRa DBDmut IVT, anti-RXR (DBD mutation: RXRa K156A/R161A, NR concentration 90 nM)
In short: as §1

[5] = tested on: RXRa homodimer (NR concentration 180 nM)
In short: as §1

[6] = tested on: THRa:RXRa (NR concentration 90 nM, RXRa partner concentration 90 nM)
In short: as §1

[7] = tested on: THRa homodimer (NR concentration 90 nM)
In short: as §1

[8] = tested on: VDR homodimer (NR concentration 270 nM)
In short: as §1

| Sequence | PBM binding z-score [1] | PBM binding z-score [2] | PBM binding z-score [3] | PBM binding z-score [4] | PBM binding z-score [5] | PBM binding z-score [6] | PBM binding z-score [7] | PBM binding z-score [8] |
| --- | --- | --- | --- | --- | --- | --- | --- | --- |
| GATACAGGGTCAGCGAGAGGCCAGAGTATGGAAA | 3.12 | 6.57 | 4.48 | 1.31 | 4.6 | 3.3 | 0.369 | 0.864 |
| CCAGACAGGTGATAGGTAACTCAGTCTGGTACGC | 0.0377 | 0.156 | 0.068 | -0.237 | 0.368 | -0.116 | -0.179 | -0.505 |
| GCGACTGGGGCAAAGCAGGTTGCCATAAGGTTGG | 0.156 | 0.0303 | 0.101 | -0.48 | -0.0833 | 1.59 | -0.471 | -0.513 |
| CAAACTAGGTCACCAGAAGGTCAAAGTCCGCATG | 5.5 | 8.08 | 7.22 | 2.32 | 6.38 | 4.35 | 2.59 | 3.71 |
| GCGACTGAGGCAAAGCAGGTTACCATAAGGTTGG | 0.0198 | 0.00383 | -0.272 | -0.374 | 0.123 | 1.54 | -0.231 | -0.64 |
| AGCGAAAGGTCGACGAGGTGAGTATACACCGTTT | 2.99 | 4.23 | 4.03 | 0.801 | 4.4 | 3.75 | 0.716 | 0.753 |
| AGAATGAGGGTACCAAAGATCAGGGAAACGCTTG | 0.0111 | 0.44 | 0.506 | 0.104 | 0.821 | 0.502 | -0.667 | -0.0915 |
| TCTTGTAGATCAGCAGGAGGTTAAGAAAGATCGA | 0.33 | 0.611 | 0.176 | 0.327 | 0.81 | 0.885 | -0.878 | -0.496 |
| GCAGACAGGTGATACGCAGGTAACTCAGGGTGGC | -0.38 | -0.066 | -0.0165 | -0.589 | 0.293 | 0.561 | -0.509 | -0.5 |
| CGAACTAGGTCTTTGACAGGACAGTGAATAGTAA | 0.139 | 0.112 | 0.193 | 0.262 | -0.252 | 0.309 | -0.0353 | -0.305 |
| GCAACTGGGGCAAAGCAGGTTACCATAAGGTTGG | 1.27 | 0.563 | 0.56 | -0.0375 | 0.648 | 2.78 | 0.101 | -0.248 |
| GCAGACAGGTGAACCGCAGGTAACTCAGGGTGGC | 0.366 | 1.37 | 0.342 | -0.635 | 1.54 | 1.76 | -0.376 | -0.237 |
| CAGACTGGGGCAAAGGTTACCATACTCAGTACGA | 2.35 | 3.54 | 2.64 | 0.804 | 3.83 | 1.97 | 0.0193 | 0.311 |
| TATCCTAGGTCATGCGGGCCAGTATAGTGTCGGC | 3.12 | 4.06 | 4.98 | 1.6 | 3.59 | 3.43 | 1.91 | 1.29 |
| AGAACGAGGGCACGCTGAGTTGATAGTAGAGTAG | 1.25 | 1.99 | 2.41 | 2.07 | 1.34 | 1.9 | 0.0891 | 1.95 |
| CCTACTGGGCGAAAAAGGTCATTGATGCCGATAA | 4 | 3.97 | 3.43 | 0.151 | 4.51 | 3.05 | -0.0329 | 1.75 |
| CCTTCTAGGTCAATGGTCAGCTAAAGCAGCTCGC | 2.97 | 3.53 | 4.58 | 1.88 | 2.35 | 2.71 | 1.37 | 0.249 |

| Sequence | PBM binding z-score [1] | PBM binding z-score [2] | PBM binding z-score [3] | PBM binding z-score [4] | PBM binding z-score [5] | PBM binding z-score [6] | PBM binding z-score [7] | PBM binding z-score [8] |
| --- | --- | --- | --- | --- | --- | --- | --- | --- |
| CCTGCTAGGTCATGTTCAGCTAATCTACAGTATG | 2.65 | 3.26 | 3.95 | 2.42 | 2.13 | 2.51 | 1.08 | 0.754 |
| CGTCAAAGTTTAAGGTAACGTAACAGAAAGCAGC | 0.852 | 0.923 | 1.7 | 1.29 | 0.482 | 3.1 | 3.1 | -0.0381 |
| ACTCGGAGGAAAAAGGTCAGAGCTACGCCAGTGA | 4.12 | 4.09 | 3.97 | -0.291 | 3.67 | 2.24 | -0.145 | 0.161 |
| CCTAGTGGGCCACGAAAGGTCATTGATTCAGTGA | 4.68 | 4.71 | 4.64 | 0.0516 | 5.09 | 3.82 | 0.453 | 1.99 |
| CGAACTAGGTCAGAACAGGACACTGAAGGATGAT | 2.12 | 2.35 | 3.35 | 0.629 | 1.37 | 4.03 | 0.473 | 0.123 |
| GCAGACAGGTGAAACGCAGATAACTCAGGGTGGC | -0.0268 | 0.355 | 0.45 | -0.555 | 0.883 | 0.121 | -0.589 | -0.804 |
| TGAATGAGGTTATAACATCAGGGAACGTTGCAAA | -0.0288 | 1.33 | 0.791 | 0.901 | 2.09 | 1.78 | -0.00143 | 0.537 |
| GCGACTGGGGCCAAGCAGGTTACCATAAGGTTGG | 1.2 | 0.615 | 0.586 | -0.252 | 0.329 | 1.3 | 0.0537 | 0.051 |
| ATATGTAGGTTAAATCCGGGTCATTCAGGCTATG | 3.23 | 4.91 | 2.25 | 1.1 | 3.3 | 4.46 | 2.71 | 2.5 |
| CAAACTAGGTCACCGGACGGTCAAAGTCCGCATG | 4.41 | 6.71 | 6.04 | 1.41 | 4.05 | 3.5 | 1.73 | 1.1 |
| CCTTACGGGTCACTGACCGGTTATAGCATTTGGA | 3.25 | 5.43 | 4.56 | 1.45 | 4.82 | 2.56 | 0.389 | 0.995 |
| CAGCCTAGGTCAGGGCCAGAATAGGAGGAACGTT | 2.24 | 2.81 | 3.54 | -0.145 | 1.6 | 1.84 | 0.0772 | -0.324 |
| CGTCCAAGGTCATAGGAGGTCAGGGAAGACAGAT | 5.2 | 6.79 | 7.15 | 3.89 | 6.99 | 5.41 | 3.54 | 4.28 |
| GCTAGCAGGCCATTTGGGTCACTTAATGACGGGC | 1.82 | 0.913 | 1.22 | -0.0616 | 0.684 | 1.79 | 0.181 | 0.405 |
| TCAGACAGGTGAAAGTAACTCAGGTACGCAGTCG | 0.326 | 0.474 | 0.598 | 1.01 | 0.974 | 0.472 | -0.0578 | -0.0124 |
| AGTCAAAGTTCAGGACGAGGTAACGCAAAGCACG | 3.22 | 4.76 | 4.54 | 2.81 | 3.06 | 3.75 | 1.73 | 1.73 |
| AGAACGAGGGCACGCTCAGTTGATAGCAGAGTAG | 1.02 | 1.9 | 2.25 | 1.94 | 1.28 | 1.82 | -0.0296 | 0.752 |
